# From PubChem
# MARV entry inh: qHTS for inhibitors of binding or entry into cells for Marburg Virus | Marburg virus pseudotyped entry inhibition, cell reporter | Potency, µM (doses to about 37.8 µM), for the others: at the top dose activity change, negative = inhibition, actives largely listed as inhibitors | hit rate 1.8% among 300,000 | AID 540276, 2011; calls by dose curve; tested in HEK293 cells; further: potency means the concentration at half of the fitted maximal effect; on the % scale 0 is the no-effect control and ±100 the full control effect
# CHX counter: Cycloheximide Counterscreen for Small Molecule Inhibitors of Shiga Toxin | cell reporter, cycloheximide protein synthesis inhibition counterscreen | max response, % | hit rate 12% among 300,000; in the data active means max response mostly above about 13%, no sharp cut-off; inactive means mostly below about 14%; further: read at 38.3 µM for the half of the compounds with a filed dose; 0% is about no effect
# Shiga toxin inh: A qHTS for Small Molecule Inhibitors of Shiga Toxin; Vero cells, Shiga toxin protein synthesis inhibition reporter; inhibition, % at 38.7 µM; hit rate 9.2% among 290,000; AID 2315, 2010; in the data active means inhibition mostly above about 28%, no sharp cut-off; inactive means mostly below about 43%; further: 0% is about no effect
# Lassa entry inh: qHTS for Inhibitors of binding or entry into cells for Lassa Virus; AID 540256, 2011; hit rate 1.2% among 300,000; Lassa virus pseudotype entry inhibition, cell reporter; Potency, µM (series often up to 37.9 µM), without a hit: at the highest dose activity change, negative = inhibition, hits mostly inhibitors; calls by dose curve; tested in HEK293 cells; further: potency means the concentration at half of the fitted maximal effect; on the % scale 0 is the no-effect control and ±100 the full control effect; nearly all actives have a fitted effect of over 50% in size
# Numbers without * were called inactive; ? = inconclusive; . = not tested or not shown; + = active, no number; ! = a repeat was not active; [ ] = another dose, or the depositor's remark. Compounds with a hit are over-represented: about 12% of the library has one in this group of screens.
SMILES,MARV entry inh,CHX counter,Shiga toxin inh,Lassa entry inh
O=C(Nc1ccc(-c2nnc(-c3ccccc3)o2)cc1)C(F)(F)F,-26%,49*,73,?
COc1ccc(Nc2nc(N)nc(CSc3nnc(C)s3)n2)cc1,4%,29*,56*,6%
CCCCc1nnc(NC(=O)C2CCCO2)s1 (centres undefined),4%,15*,53*,5%
O=C(Cn1nc2ccccc2n1)N/N=C/c1cc([N+](=O)[O-])ccc1O,10µM*,-1,-5,?
O=C(c1cc(COc2ccc(F)cc2Cl)on1)N(CCO)Cc1cccs1,.,20*,49,.
Cc1nn(C)c(C(=O)Nc2c(C)nn(Cc3c(F)c(F)c(F)c(F)c3F)c2C)c1Br,?,1,-5,10%[46.1 µM]
Cc1ccccc1CCNCc1c(C(=O)O)c(C)n(Cc2c(F)cccc2Cl)c1C,10%[46.1 µM],.,.,3%[46.1 µM]
CC(=O)Nc1ccc(N=Cc2c(O)c3ccccc3oc2=O)cc1,.,-1,-3,.
Cc1ccccc1NC(=O)CSCn1nnc2c(=O)[nH]c(Cc3ccc(F)cc3)nc21,-19%[46.1 µM],.,.,16%[46.1 µM]
Cc1cc(C)c(S(=O)(=O)Nc2ccnc(-c3cccnc3)n2)c(C)c1,-7%[46.1 µM],-1,-11,15%[46.1 µM]
CC(=O)c1cnc2nc(SCc3ccc(C)cc3)nn2c1C,?,-2,.,?
COc1ccc(NC(=O)c2cccc(C(=O)Nc3ccc(OC)cc3)n2)cc1,.,0,-2,.
Cn1c(SCC(=O)c2ccc(F)cc2)nnc1-c1cccnc1,14%[46.1 µM],10,25,4%
COc1ccccc1NC(=S)NNC(=O)c1c(Cl)c(C)nn1C,-22%[46.1 µM],10,43*,-4%
CCCCCC(=O)N1C[C@H](n2cc(C3CC3)nn2)[C@@H](O)C[C@H]1c1ccc(Cl)cc1,.,.,.,-37%[46.1 µM]
CCCN1CCC(=O)N(CCSc2ccc(NC(C)=O)cc2)CC1,.,64*!,108*!,.
O=C(NC1CCCC1)c1ccc([N+](=O)[O-])s1,-11%[46.1 µM],10,11,-42%
CC12C=C(/C=C/c3ccc(F)cc3)C(C)(C1)C(c1ccc(F)cc1)CC2=O (centres undefined),9%[14.2 µM],.,.,.
CCOC(=O)c1cc2c(nc1N)CC(C)(C)OC2,19%,13,16,?
O=C(CSc1nc2ccccc2s1)NC(=O)NCc1ccco1,?,19,35,-1%
O=C(Nc1ccc(Cl)cn1)c1cc2c(s1)-c1ccccc1OC2,.,16*,34,.
Cc1nn2cc(-c3cccc(Cl)c3)cnc2c1Cl,4.5µM*,33*,124*,?
COc1ccc(CNC(=O)c2ccc(CS(=O)(=O)c3ccc(Br)cc3)o2)cc1,.,-3,-6,?
CCCn1nnc(NC(=O)/C=C/c2ccccc2)n1,25%[46.1 µM],17*,52,-23%
Cc1cc(C(=O)N/N=C/c2cccs2)n[nH]1,21%[46.1 µM],29*,54*,?
SMILES,MARV entry inh,CHX counter,Shiga toxin inh,Lassa entry inh
Cc1nc(C(=O)NC2CC2)sc1C1(C)CC(c2ccccc2)=NO1 (centres undefined),.,18*,20,.
Cc1ccccc1-n1c(SCc2cc(=O)n3ccccc3n2)nc2[nH]ncc2c1=O,-22%,-1,-16,17%
COC(=O)c1cc2c(=O)c3ccccc3oc2nc1/C=C/N(C)C,-21%,19*,57,4%
COc1cc(C2C(C(=O)OC(C)C)=C(C)N=C3SCCC(=O)N32)ccc1OCc1ccccc1 (centres undefined),?,.,.,-26%[46.1 µM]
COc1ccc(OC)c(/C=N/OC(=O)Nc2ccc(Cl)cc2)c1,.,4,11,.
c1ccc2c(CN3CCCCCC3)c[nH]c2c1,?,39*,73*,-15%
CCn1c(-c2cc3c(C(F)(F)F)nn(C)c3s2)n[nH]c1=S,-26%,1,20,-2%
CN(CC(=O)N1CCc2ccccc21)S(=O)(=O)c1cccs1,11%,61*,99*,?
CC1CCCN(c2ncnc3c2cnn3-c2ccc(F)cc2)C1 (centres undefined),.,.,.,-5%[46.1 µM]
CN(CC(=O)NCc1ccccc1Cl)S(=O)(=O)c1cccs1,5%[46.1 µM],15*,30,7%
Cc1ccc(OC(=O)CSc2nnc(-c3ccc4c(c3)OCO4)o2)cc1,-9%[46.1 µM],.,.,17%[46.1 µM]
COC(=O)c1cc(O)c(OCc2ccccc2)c(O)c1,9%,18*,15,10%
CN(C)/C=N/C(=S)Nc1ccc(Cl)cc1,?,35*,65*,3%
NC(=O)CSc1nc2ccccc2c(=O)n1Cc1ccco1,8%[46.1 µM],-4,1,3%
CCCCc1cc(=O)oc2cc(C)cc(OCC(=O)Nc3ccccn3)c12,.,21*,61*,.
COc1ccc(Nc2nc(N3CCOCC3)nc(N3CCOCC3)n2)c(OC)c1,.,1,.,.
COc1ccc(NS(=O)(=O)c2cc3c4c(c2)CCN4C(=O)CC3)cc1OC,-13%,.,.,?
Cc1ccc(-c2ccccc2)n1-c1cccc(C(=O)O)c1,.,66*,163*,.
COc1cccc(NC(=O)c2ccc(NC(=O)C(C)C)cc2)c1,2%[46.1 µM],23*,52*,-4%
O=C(Nc1ccc(S(=O)(=O)NCCc2ccccc2)cc1)c1ccco1,12%,10,18,-18%
COc1cccc2c(Nc3ccccc3C)cc(C)nc12,-37%,-3,-8,?
CC(=O)/C=C(\C)Nc1ccc(-c2cnc(-c3ccccc3)o2)cc1,?,83*,130*,?
CC1(C)C2CC=C(/C=N/n3cnnc3)C1C2 (centres undefined),-6%,-3,-11,0%
Cc1cccc(NC(=S)N/N=C2\CC(C)(C)Oc3ccc(O)cc32)c1,4.5µM*,-1,-7,-9%[46.1 µM]
Cc1ccccc1OCCn1c(=O)sc2ccccc21,?,12,24,-1%
SMILES,MARV entry inh,CHX counter,Shiga toxin inh,Lassa entry inh
CCN(C(=O)CSc1nc(C)c(C)c(C)n1)C1CCS(=O)(=O)C1 (centres undefined),12%,.,.,16%
Cc1ccc(CNC(=O)C(CC(C)C)NS(=O)(=O)c2ccc3c(c2)oc(=O)n3C)cc1 (centres undefined),-1%[46.1 µM],.,.,-7%[46.1 µM]
CCCc1ccc(OCc2ccc(C(=O)O)o2)c(OC)c1,?,74*,134*,?
COc1ccc2ncc(OC(C)=O)cc2c1,?,14*,23,3%
CC(=O)Nc1cccc(C(=O)/C=C/c2ccc(/C=C/C(=O)c3cccc(NC(C)=O)c3)cc2)c1,.,35*,45,.
C[C@@H](NC(=O)[C@@H]1Cc2ccccc2CN1C(=O)OC(C)(C)C)C(=O)NCC1CCCO1 (some centres undefined),3%[46.1 µM],0,12,-7%[46.1 µM]
Cc1ccc2nc(NC(=O)Cn3cc4c(n3)CCCCC4)sc2c1,.,16*,30,.
